Methyltransferases: Primary Screen for Target Class Profiling of Small Molecule Inhibitors of Methyltransferases | purified enzyme, MTase-Glo SAH luminescence; active compounds read low | actives 3.9% (n = 25,000) | calls only at 40 µM; call rule not given here
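Each enzyme was assayed with SAM and its substrate. SAH formation detected by MTase-Glo luminescence; single-point 40 uM screen[…].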
Calls only; - = inactive; + = active, no number; ! = not confirmed by another sample. This is one part of a sample in which hits are shown more often than they occur.

SMILES	Methyltransferases
Cc1ccc(CN2C(=O)c3nc4ccccc4n3CC2(C)C(=O)NC2CCCC2)cc1 (configuration not stated)	-
COCCCNC(=O)Cn1ccc2cc(S(=O)(=O)N3CCCCC3)ccc21	-
CN(Cc1ccc(C(=O)O)cc1)c1ccc(OCc2c(-c3c(Cl)cccc3Cl)noc2C2CC2)nc1C(F)(F)F	+
O=C(O)CCc1nccc2c1[nH]c1ccccc12	-
COc1ccc(OC)c2c1cc1n2CC(C)(C(=O)NC2CCC(C)CC2)N(Cc2cccnc2)C1=O (configuration not stated)	-
C[C@]1(C2CCCC2)Cc2cc(OCC(=O)O)c(Cl)c(Cl)c2C1=O	+
CCc1cccc(C)c1NS(=O)(=O)c1ccc2c(c1)n(C)c(=O)n2C	-
COc1cc([C@H]2c3cc(O)c(OC)cc3C[C@@H](CO[C@@H]3O[C@H](CO)[C@@H](O)[C@H](O)[C@H]3O)[C@@H]2CO)ccc1O	-
Nc1ccc(-c2ccc3ncc4ccc(=O)n(-c5cccc(C(F)(F)F)c5)c4c3c2)cn1	+
Oc1ccc(C2CNCc3sccc32)cc1O (configuration not stated)	+
CCCCN1C(=O)c2cc(C(=O)Nc3ccccc3OC)nn2CC1(C)C(=O)NC1CCCC1 (configuration not stated)	-
CN(C)CCN1C(=O)c2cc3occc3n2CC1(C)C(=O)NC1CCCCC1 (configuration not stated)	-
COc1cc(N2CCOCC2)ccc1Nc1ncc(F)c(Nc2ccccc2NS(C)(=O)=O)n1	+
CC1(C)CCC(CN2CCN(c3ccc(C(=O)NS(=O)(=O)c4ccc(NCC5CCOCC5)c([N+](=O)[O-])c4)c(Oc4cnc5[nH]ccc5c4)c3)CC2)=C(c2ccc(Cl)cc2)C1	+
Nc1nc(N)c(N=O)c(OCC2CCCCC2)n1	-
COC(=O)C1=COC(O[C@@H]2O[C@H](COC(=O)/C=C/c3ccc(O)cc3)[C@@H](O)[C@H](O)[C@H]2O)C2C(CO)=CCC12 (some centres not stated)	-
Cc1ccc(C)c(Cn2nc3n(C(C)C)c(=O)c4ccc(C(=O)NC5CCCC5)cc4n3c2=O)c1	-
CN1C(=O)c2cc(C(=O)NCCCN3CCOCC3)nn2CC1(C)C(=O)NCc1ccc(F)cc1 (configuration not stated)	-
CC1(C)CC[C@]2(C(=O)O[C@@H]3O[C@H](CO)[C@@H](O)[C@H](O)[C@H]3O)CC[C@]3(C)C(=CCC4[C@@]5(C)C[C@@H](O)[C@H](O)C(C)(C)C5[C@H](O)C[C@]43C)[C@@H]2[C@@H]1O (some centres not stated)	-
CCS(=O)(=O)c1cccc(-c2cc(C(=O)NC3CCN(C)CC3)c(C)c3[nH]c4ncc(C)cc4c23)c1	+
CCC(c1cccs1)N1C(=O)[C@H]2CN(S(=O)(=O)c3ccccc3F)C[C@H]2C1=O (some centres not stated)	-
COc1ccc(-c2cc3n(n2)CC(C)(C(=O)NCc2ccccc2OC)N(c2ccc(C)c(C)c2)C3=O)cc1 (configuration not stated)	-
C[C@@H](Oc1cc(-c2cnn(C3CCNCC3)c2)cnc1N)c1c(Cl)ccc(F)c1Cl	+!
COc1ccc(N2CCN(C(=O)CCc3nnc4n(CCCOC(C)C)c(=O)c5ccccc5n34)CC2)cc1	-
CC(=O)Nc1c2n(c3ccc(F)cc13)CC(C)(C(=O)NC1CCCCC1)N(C1CCCC1)C2=O (configuration not stated)	-
SMILES	Methyltransferases
CC1CCC(NC(=O)CCn2ccc3cc(S(=O)(=O)N4CCCCC4)ccc32)CC1 (configuration not stated)	-
COc1ccc(S(=O)(=O)Nc2nc(-c3cccc([N+](=O)[O-])c3)cs2)cc1OC	-
Cc1ccc(N2C(=O)c3cc4ccccc4n3CC2(C)C(=O)NC2CCCC2)c(C)c1 (configuration not stated)	-
Cc1ccc(CNC(=O)C2(C)Cn3cnc(C(=O)NCc4cccc(C)c4)c3C(=O)N2C2CC2)cc1 (configuration not stated)	-
CC1(C)CC[C@]2(C(=O)OC3OC(CO)C(O)C(O)C3O)CC[C@]3(C)C(=CCC4[C@@]5(C)C[C@@H](O)[C@H](OC6OC(C(=O)O)C(O)C(O)C6O)C(C)(C)C5CC[C@]43C)[C@@H]2C1 (some centres not stated)	-
CCCN1C(=O)c2c(C(=O)NCc3cccc(OC)c3)ncn2CC1(C)C(=O)NC1CCCC1 (configuration not stated)	-
O=C(Nc1ccc(F)c(Cl)c1)N1CCn2cccc2C1Cc1ccccc1 (configuration not stated)	+
CCCN1C(=O)c2c(C(=O)Nc3ccccc3CC)ncn2CC1(C)C(=O)NCc1ccc(C)cc1 (configuration not stated)	-
CN1C(=O)c2cc(C(=O)NCc3cccc(F)c3)nn2CC1(C)C(=O)NC1CCCC1 (configuration not stated)	-
O=C(Cc1ccccn1)NCCNC(=O)c1cccc(-c2ccc(C(F)(F)F)cc2)c1	-
O=C(CCc1nnc2n(Cc3ccccc3)c(=O)c3ccccc3n12)N1CCN(c2cccc(Cl)c2)CC1	-
Cc1ccc(NC(=O)Cn2nc3n(Cc4ccccc4)c(=O)c4ccccc4n3c2=O)c(C)c1	-
CCCN1C(=O)c2cc(C(=O)NCCc3ccccc3)nn2CC1(C)C(=O)NC1CCCC1 (configuration not stated)	-
Cc1ccc(CNC(=O)Cn2c(=O)oc3cc(S(=O)(=O)N4CC(C)CC(C)C4)ccc32)cc1 (configuration not stated)	-
CC(C)Cn1c(=O)c2ccccc2n2c(SCC(=O)Nc3cccc(Cl)c3)nnc12	-
COc1cccc(-c2cn(-c3ccc(CCN4CCC(O)CC4)cc3)c3ncnc(N)c23)c1	+
O=C(Cn1nc2c(cc1=O)CCCCC2)Nc1nnc(C2CCCO2)s1 (configuration not stated)	-
O=C(CCn1ccc2cc(S(=O)(=O)N3CCCCC3)ccc21)N1CCOCC1	-
Cc1nn2c(c1-c1cccnc1N1CCOCC1)N(C(=O)c1cc3ccccc3n1C)CCC2	-
COc1ccc(C(=O)Nc2ccc3c(c2)C(=O)N(C)C2=NCCN23)cc1OC	-
COc1ccc(-c2nnc3n(Cc4ccc(C)cc4)c(=O)c4ccccc4n23)cc1	-
COc1ccc(OC)c2c1cc1n2CC(C)(C(=O)NC2CCCCCC2)N(Cc2ccco2)C1=O (configuration not stated)	-
COc1ccc(CNC(=O)CCn2ccc3cc(S(=O)(=O)N4CCCCC4)ccc32)cc1	-
COc1ccc(NC(=O)c2ncn3c2C(=O)N(C2CC2)C(C)(C(=O)NCc2ccc(F)cc2)C3)cc1Cl (configuration not stated)	-
CCOC(=O)c1cc2n(n1)CC(C)(C(=O)NCc1ccccc1)N(Cc1ccccc1)C2=O (configuration not stated)	-
SMILES	Methyltransferases
Cn1c(=O)n(C)c2cc(S(=O)(=O)N3CCc4ccccc4C3)ccc21	-
COc1cccn(CC(=O)N2CCN(c3ccccc3C#N)CC2)c1=O	-
CCCc1nc(CN(CC)C(=O)c2ccc(NC(=O)C3CCC3)cc2)no1	-
COc1cccc(CNC(=O)N2Cc3c(sc4c3CCCC4)-n3cccc3C2c2ccccc2)c1 (configuration not stated)	-
CCc1ccc(CNC(=O)Cn2ccc3cc(S(=O)(=O)N4CCC(C)CC4)ccc32)cc1	-
CC(C)Cn1c(=O)c2ccc(C(=O)NC(C)C)cc2n2c(SCC(N)=O)nnc12	-
Cc1ccc(Cn2c(=O)c3ccccc3n3c(CCC(=O)N4CCC(Cc5ccccc5)CC4)nnc23)cc1	-
CC1CCN(C(=O)CCc2nnc3n(Cc4ccc(Cl)cc4)c(=O)c4ccccc4n23)CC1	-
Cc1ccc(-c2nnc3n(CCc4ccccc4)c(=O)c4ccccc4n23)cc1	-

Bioassay records as filed in PubChem BioAssay.
